According to PubChem BioAssay AID1159580 (chemical genetic matrix, 2015):
“And” between values parts separate entries of the source, which are not always exact repeats. Identical values can stand only once. Hit rate of the full screen: of about 5,500 compounds, about 2,000 (36%) were called active. About 18% were inconclusive and are not listed. No stated cut-off is given here; in the data, active means normalized growth mostly below about 0.91 (no sharp cut-off); inconclusive means no clear call, values can overlap the other calls; inactive means mostly above about 0.92. This is one part of the list.

Assay: chemical genetic growth profiling, strain panel (AID 1159580);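 further: tested at 20 µM; growth read once vehicle control cultures reached saturation at 30 °C; 1 = growth at the plate median or of vehicle wells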
Details: growth OD

Measured: normalized growth

CCCCNC(=O)NS(=O)(=O)c1ccc(C)cc1
inactive: S. cerevisiae deletion strains, locus YJR075W, strain HOC1, stronger effect = lower value 0.963 and 0.994 | S. cerevisiae deletion strains, locus YKL009W, strain mrt4, stronger effect = lower value 0.953 | S. cerevisiae deletion strains, locus YKL068W, stronger effect = lower value 0.98 | S. cerevisiae deletion strains, locus YKL085W, strain MDH1 (second series), stronger effect = lower value 0.973 | S. cerevisiae deletion strains, locus YKL085W, strain MDH1, stronger effect = lower value 0.973 | S. cerevisiae deletion strains, locus YKL160W, strain elf1, stronger effect = lower value 1 | S. cerevisiae deletion strains, locus YKL190W, strain CNB1, stronger effect = lower value 0.991 | S. cerevisiae deletion strains, locus YKR001C, strain vps1, stronger effect = lower value 0.985 | S. cerevisiae deletion strains, locus YKR026C, strain gcn3, stronger effect = lower value 0.999 | S. cerevisiae deletion strains, locus YKR091W, strain srl3, stronger effect = lower value 1.01 | S. cerevisiae deletion strains, locus YLL001W, strain dnm1, stronger effect = lower value 1.02 | S. cerevisiae deletion strains, locus YLL026W, stronger effect = lower value 1.01 | S. cerevisiae deletion strains, locus YLL041C, strain sdh2, stronger effect = lower value 1.01 | S. cerevisiae deletion strains, locus YLR027C, strain aat2, stronger effect = lower value 1 | S. cerevisiae deletion strains, locus YLR039C, strain RIC1, stronger effect = lower value 0.961 | S. cerevisiae deletion strains, locus YLR058C, strain SHM2, stronger effect = lower value 0.991 | S. cerevisiae deletion strains, locus YLR102C, strain apc9, stronger effect = lower value 0.985 | S. cerevisiae deletion strains, locus YLR113W, strain HOG1, stronger effect = lower value 0.915 | S. cerevisiae deletion strains, locus YLR221C, strain rsa3, stronger effect = lower value 0.952 | S. cerevisiae deletion strains, locus YLR258W, strain gsy2, stronger effect = lower value 1.01 | S. cerevisiae deletion strains, locus YLR262C, strain YPT6 (second series), stronger effect = lower value 0.984 | S. cerevisiae deletion strains, locus YLR262C, strain YPT6, stronger effect = lower value 0.933 | S. cerevisiae deletion strains, locus YLR268W, strain sec22, stronger effect = lower value 0.951 | S. cerevisiae deletion strains, locus YLR320W, strain mms22, stronger effect = lower value 0.999 | S. cerevisiae deletion strains, locus YLR330W, strain CHS5, stronger effect = lower value 0.986 | S. cerevisiae deletion strains, locus YLR342W, strain FKS1 (second series), stronger effect = lower value 1.01 | S. cerevisiae deletion strains, locus YLR342W, strain FKS1, stronger effect = lower value 1.02 | S. cerevisiae deletion strains, locus YLR357W, strain rsc2, stronger effect = lower value 1.02 | S. cerevisiae deletion strains, locus YLR370C, strain arc18, stronger effect = lower value 1.02 | S. cerevisiae deletion strains, locus YLR371W, strain rom2, stronger effect = lower value 0.974 | S. cerevisiae deletion strains, locus YLR384C, strain iki3, stronger effect = lower value 1.02 | S. cerevisiae deletion strains, locus YLR418C, strain cdc73, stronger effect = lower value 1.01 | S. cerevisiae deletion strains, locus YML016C, strain PPZ1, stronger effect = lower value 0.996 | S. cerevisiae deletion strains, locus YML032C, strain rad52, stronger effect = lower value 0.983 | S. cerevisiae deletion strains, locus YML120C, strain ndi1, stronger effect = lower value 1.03 | S. cerevisiae deletion strains, locus YML124C, strain tub3, stronger effect = lower value 0.979 | S. cerevisiae deletion strains, locus YMR058W, strain fet3, stronger effect = lower value 1.02 | S. cerevisiae deletion strains, locus YMR078C, strain ctf18, stronger effect = lower value 0.969 | S. cerevisiae deletion strains, locus YMR125W, strain sto1, stronger effect = lower value 1.02 | S. cerevisiae deletion strains, locus YMR129W, stronger effect = lower value 1.01 | S. cerevisiae deletion strains, locus YMR205C, strain PFK2, stronger effect = lower value 1.01 | S. cerevisiae deletion strains, locus YMR223W, strain ubp8, stronger effect = lower value 1.01 | S. cerevisiae deletion strains, locus YMR231W, strain pep5, stronger effect = lower value 1 | S. cerevisiae deletion strains, locus YMR263W, strain SAP30, stronger effect = lower value 0.999 | S. cerevisiae deletion strains, locus YMR307W, strain GAS1, stronger effect = lower value 1.01 and 1 | S. cerevisiae deletion strains, locus YNL067W, strain RPL9B, stronger effect = lower value 0.992 | S. cerevisiae deletion strains, locus YNL071W, strain lat1, stronger effect = lower value 1.01 | S. cerevisiae deletion strains, locus YNL128W, strain TEP1, stronger effect = lower value 0.965 and 0.986 | S. cerevisiae deletion strains, locus YNL175C, strain NOP13, stronger effect = lower value 1.01 | S. cerevisiae deletion strains, locus YNL183C, strain NPR1, stronger effect = lower value 0.912 | S. cerevisiae deletion strains, locus YNL197C, strain WHI3, stronger effect = lower value 1.01 | S. cerevisiae deletion strains, locus YNL209W, strain ssb2, stronger effect = lower value 1.02 | S. cerevisiae deletion strains, locus YNL224C, strain SQS1, stronger effect = lower value 0.995 | S. cerevisiae deletion strains, locus YNL233W, strain BNI4, stronger effect = lower value 1 | S. cerevisiae deletion strains, locus YNL248C, strain rpa49, stronger effect = lower value 1 | S. cerevisiae deletion strains, locus YNL250W, strain rad50, stronger effect = lower value 0.998 | S. cerevisiae deletion strains, locus YNL271C, strain bni1, stronger effect = lower value 0.991 | S. cerevisiae deletion strains, locus YNL298W, strain CLA4, stronger effect = lower value 0.981 | S. cerevisiae deletion strains, locus YNL307C, strain MCK1, stronger effect = lower value 0.978 | S. cerevisiae deletion strains, locus YNL322C, strain KRE1 (second series), stronger effect = lower value 0.99 | S. cerevisiae deletion strains, locus YNL322C, strain KRE1, stronger effect = lower value 0.992 | S. cerevisiae deletion strains, locus YNR049C, strain mso1, stronger effect = lower value 1.01 | S. cerevisiae deletion strains, locus YNR052C, strain pop2, stronger effect = lower value 0.98 | S. cerevisiae deletion strains, locus YOL006C, strain TOP1, stronger effect = lower value 1.07 | S. cerevisiae deletion strains, locus YOL012C, strain htz1 1.12 | S. cerevisiae deletion strains, locus YOL147C, strain pex11, stronger effect = lower value 0.981 | S. cerevisiae deletion strains, locus YOR001W, strain rrp6, stronger effect = lower value 1.02 | S. cerevisiae deletion strains, locus YOR061W, strain CKA2, stronger effect = lower value 1 | S. cerevisiae deletion strains, locus YOR069W, strain VPS5, stronger effect = lower value 0.985 | S. cerevisiae deletion strains, locus YOR070C, strain gyp1, stronger effect = lower value 1.01 | S. cerevisiae deletion strains, locus YOR080W, strain dia2, stronger effect = lower value 1.02 | S. cerevisiae deletion strains, locus YOR083W, strain WHI5 (second series), stronger effect = lower value 1.01 | S. cerevisiae deletion strains, locus YOR083W, strain WHI5, stronger effect = lower value 0.998 | S. cerevisiae deletion strains, locus YOR106W, strain vam3, stronger effect = lower value 1.04 | S. cerevisiae deletion strains, locus YOR136W, strain idh2, stronger effect = lower value 0.998 | S. cerevisiae deletion strains, locus YOR144C, strain elg1, stronger effect = lower value 0.992 | S. cerevisiae deletion strains, locus YOR184W, strain ser1, stronger effect = lower value 1 | S. cerevisiae deletion strains, locus YOR231W, strain MKK1, stronger effect = lower value 0.983 | S. cerevisiae deletion strains, locus YOR265W, strain rbl2, stronger effect = lower value 1.01 | S. cerevisiae deletion strains, locus YOR270C, strain vph1, stronger effect = lower value 1.04 | S. cerevisiae deletion strains, locus YOR290C, strain snf2, stronger effect = lower value 0.998 | S. cerevisiae deletion strains, locus YOR316C, strain cot1, stronger effect = lower value 0.979 | S. cerevisiae deletion strains, locus YPL051W, strain arl3, stronger effect = lower value 0.999 | S. cerevisiae deletion strains, locus YPL055C, strain LGE1, stronger effect = lower value 1.01 | S. cerevisiae deletion strains, locus YPL078C, strain atp4, stronger effect = lower value 1.04 | S. cerevisiae deletion strains, locus YPL106C, strain sse1, stronger effect = lower value 1.06 | S. cerevisiae deletion strains, locus YPL240C, strain hsp82, stronger effect = lower value 1 | S. cerevisiae deletion strains, locus YPL241C, strain CIN2, stronger effect = lower value 0.994 and 1 | S. cerevisiae deletion strains, locus YPL256C, strain CLN2, stronger effect = lower value 0.945 | S. cerevisiae deletion strains, locus YPR119W, strain clb2, stronger effect = lower value 0.986 | S. cerevisiae deletion strains, locus YPR141C, strain kar3, stronger effect = lower value 0.979 | S. cerevisiae deletion strains, locus YPR163C, strain tif3, stronger effect = lower value 0.979 | S. cerevisiae deletion strains, locus YPR167C, strain met16, stronger effect = lower value 0.987 | S. cerevisiae deletion strains, strain wtn01, stronger effect = lower value 0.969 | S. cerevisiae strains, strain wild type, stronger effect = lower value 1
